# Screens from PubChem BioAssay.
# KLF5 inh: suppresses KLF5 promoter-driven expression. DLD-1 KLF5 promoter-luciferase reporter, luminescence. inhibition, % at 5 µM. actives 0.23% (n = 290,000);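 active = inhibition above a per-plate limit of that plate's mean compound inhibition plus 3 SD, cut at about 60% in these data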;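 also: higher means less KLF5 promoter-driven luciferase light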
# aSyn 5UTR inh: MLPCN primary screen, SNCA 5' untranslated region. actives 0.82% (n = 300,000). alpha-synuclein 5'UTR reporter, inhibitor activity. inhibition, % (tested at 7.5 µM); in the data active = inhibition above about 60%;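 also: H4 neuroglioblastoma cells stably carrying SNCA 5'UTR luciferase fusion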
# IEC-6 tox: counter-screen for KLF5 inhibitors: cytotoxicity in IEC-6 cells. IEC-6 cytotoxicity, luminescence viability. inhibition, % at 5 µM. actives 0.78% (n = 290,000)
# Ba/F3 V617F tox: loss of viability in JAK2V617F-driven Ba/F3 cells; Ba/F3 EpoR-JAK2V617F viability, ATP luminescence; AID 1446; actives 1.1% (n = 220,000); inhibition, % at 5.6 µM;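 active = inhibition above the campaign mean plus 3 SD over all tested compounds, cut at about 24% in these data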;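 also: cytokine-independent growth of Ba/F3 cells driven by EpoR plus mutant JAK2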
# BaF3 parental: parental Ba/F3 viability inhibition as JAK2V617F counter-screen; CellTiter-Glo ATP luminescence; inhibition, % at 5.6 µM; actives 1.1% (n = 220,000);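 active = inhibition above a per-campaign cutoff, the mean inhibition of all tested compounds plus 3 SD, cut at about 27% in these data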
# APP 5UTR inh: APP translation inhibition | actives 0.82% (n = 190,000) | SH-SY5Y APP 5'UTR-luciferase reporter, luminescence | inhibition, % at 2 µM;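 active = inhibition above a set limit, derived from the sample mean plus 3 SD, cut at about 45% in these data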
# IEC-6 cytotox cf: confirmation of cytotoxic compounds in rat IEC-6 intestinal epithelial cells; shares compounds with IEC-6 tox; IEC-6 rat intestinal epithelial viability, luminescence; inhibition, % at 5 µM; actives 63% (n = 1,900); AID 1907
# A number is an active result; – = inactive; · = no result given. This is a sample that favours compounds with a hit; in the whole collection about 2.1% have one here. Rule as the data show it, unless noted: active = inhibition above about 22%; inactive = the rest.
SMILES,KLF5 inh,aSyn 5UTR inh,IEC-6 tox,Ba/F3 V617F tox,BaF3 parental,APP 5UTR inh,IEC-6 cytotox cf
COC(=O)c1ccc(OC(=O)CS(=O)c2ccccc2[N+](=O)[O-])cc1 (stereo unspecified),–,–,–,–,–,–,·
CC(=O)c1cccc(NC(=O)c2ccc(NC(=O)CC3SC(N4CCCCC4)=NC3=O)cc2)c1 (stereo unspecified),–,–,–,·,·,·,·
COc1cnc(-c2cccc(C(F)(F)F)c2)[nH]c1=O,–,–,–,–,–,–,·
Cc1ccc(C(=O)NC(=S)Nc2ccccc2N2CCOCC2)cc1C,–,–,–,·,·,·,·
CCc1c(C)sc(NC(=O)Cc2ccccc2OC)c1C(=O)N1CCOCC1,–,–,–,·,·,·,·
COc1cccc(/C=C/C(=O)OCC(=O)Nc2ccc(Cl)cn2)c1,–,–,–,–,–,–,·
O=C(Cc1ccc(Br)cc1)NCc1ccccc1,–,–,60,·,·,·,45
Cc1ccc(NC(=O)CN(C)C(=O)C2CC(=O)N(Cc3ccccc3)C2)cc1 (stereo unspecified),–,–,–,·,·,·,·
Fc1ccc(CN2CCCCCCC2)cc1,–,–,–,–,–,–,·
Cc1cccc(C)c1NC1=C(Cl)C(=O)OC1OC(C)C (stereo unspecified),–,–,–,–,–,–,·
CC1CCN(C(=O)Cn2cnc3c2c(=O)n(C)c(=O)n3C)c2ccccc2S1 (stereo unspecified),–,–,–,·,·,·,·
Cc1nn(-c2ccc(Cl)cc2)c2[nH]c(CCl)cc(=O)c12,–,–,–,·,·,·,·
Cc1cccc(OCC(=O)Nc2ccc(C(=O)NCc3cccnc3)cc2)c1,–,–,25.7,–,–,–,–
Cc1cc(C)n(-c2nc3ccccc3c(=O)n2OCC#N)n1,–,–,86,·,·,·,52
C[C@@H]1CCC[C@@]2(O[C@H](CCO)C[C@H](O)[C@H]2O)O1,·,–,·,·,·,·,·
Nc1c(N=Nc2ccccc2F)c(=O)[nH]n1-c1ccccc1,–,–,–,–,–,–,·
Fc1ccc(-n2cc(-c3ccccc3)c3c(N4CCOCC4)ncnc32)cc1,–,–,–,–,–,–,·
CC(=O)Nc1ccccc1NC(=O)C(F)(F)F,–,–,–,–,–,–,·
CC(=O)Nc1ccc(NC(=O)c2nc(S(=O)(=O)Cc3ccccc3)ncc2Cl)cc1,–,–,26,·,·,·,–
COC(/C(=N/O)c1ccc(Cl)cc1)c1ccccc1 (stereo unspecified),–,–,28,·,·,·,–
O=C(C[N+]1(CC#Cc2ccccc2)CCOCC1)c1ccccc1,–,–,–,–,–,–,·
O=[N+]([O-])c1cccc(C=Nc2cccc3ccccc23)c1O,–,–,32,·,·,·,–
NC(=O)c1sc2nc3c(c(-c4ccco4)c2c1N)CCC3,–,–,–,–,–,–,·
O=C(Nc1ccc2c(c1)OCCO2)C(=O)c1c[nH]c2ccccc12,–,–,66,·,·,·,46
N=c1c(C(=O)NCC2CCCO2)cc2c(=O)n3ccccc3nc2n1Cc1ccccc1Cl (stereo unspecified),–,–,30,·,·,·,24
SMILES,KLF5 inh,aSyn 5UTR inh,IEC-6 tox,Ba/F3 V617F tox,BaF3 parental,APP 5UTR inh,IEC-6 cytotox cf
CCC1=Nc2cc(C(=O)NCc3cccnc3)ccc2Sc2ccc(C)cc21,–,–,66.7,72.3,44.0,·,55.7
CCc1nn(C(C)C(=O)N2CCN(c3ccc(OC)cc3)CC2)c(=O)c2cc3occc3n12 (stereo unspecified),–,–,44.1,·,·,·,24.1
Cc1cccc(CS(=O)(=O)c2ncc(Cl)c(C(=O)NCc3ccc4c(c3)OCO4)n2)c1,–,–,31.3,·,·,·,32.6
CN(/N=C/c1ccc(N(C)C)cc1)C1=NS(=O)(=O)c2ccccc21,–,–,38,·,·,·,–
Cc1cc(NC(=O)CSc2nc3c(C)ccc(C)c3cc2C#N)no1,–,–,–,·,·,·,·
O=C(N/N=C/C(Br)=C/c1ccccc1)c1n[nH]c2c1CCC2,–,–,94.0,92.0,91.7,·,–
COc1ccc(C(C(=O)NC2CCCC2)N(Cc2cccnc2)C(=O)c2snc(C(N)=O)c2N)cc1OC (stereo unspecified),–,–,–,·,·,·,·
O=C(Cc1ccc(-c2ccccc2)cc1)OCC(=O)N1CCCC1=O,–,–,–,–,–,–,·
COc1ccc(C(=O)NCC(=O)OCc2ccc(F)cc2)cc1,–,–,–,–,–,–,·
CCCNc1nc(-c2ccccc2)c(C(=O)OCC)cc1C#N,–,93.9,45.5,59.4,58.0,81.8,74.7
